# A selection: hits, their analogues and other compounds. The true share with any hit is near 5.7%.
# RORgamma inh – blocks mouse ROR gamma transcriptional activity | Drosophila S2 Gal4-RORgamma UAS-luciferase reporter, 20 h | Potency, µM (highest dose often 53.6 µM), inactives show top-dose activity change, negative = inhibition, most hits filed as inhibitors | P51450 | hit rate 5.4% among 310,000 | AID 2551; also: nearly all actives have a fitted effect of over 60% in size
#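 Drosophila S2 cells stably expressing Gal4-DBD/mouse RORγ fusion under metallothionein promoter plus UAS-luciferase; compound 1 h, then 700 uM CuSO4 induction for 20 h at ambient temperature; inhibition read as reduced luminescence.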
# Gal4-VP16 FLuc – inhibits Gal4-VP16 luciferase reporter, ROR gamma counter-screen. AID 2546. Drosophila S2 Gal4-VP16 UAS-luciferase, luminescence, 20 h. hit rate 3.5% among 310,000. Potency, µM (titrated, usually from 53.6 µM), without a hit: at the highest dose activity, negative = inhibition, usual class: inhibitors;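 also: Gal4-VP16 expression switched on by copper sulfate through the metallothionein promoter; nearly all actives have a fitted effect of over 50% in size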
# B2AR arrestin – agonists driving beta-arrestin recruitment to human beta2-adrenergic receptor | P07550 | beta-arrestin recruitment to beta2AR, cell-based reporter | Potency, µM (series often up to 46.1 µM), for inactives: top-dose activation, usual class: activators | hit rate 0.02% among 330,000;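 also: 0% = DMSO controls and full agonism = EC100 isoproterenol or metaproterenol; nearly all actives have a fitted effect of over 65% in size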
# Target sequence (P07550 whole entry, looked up): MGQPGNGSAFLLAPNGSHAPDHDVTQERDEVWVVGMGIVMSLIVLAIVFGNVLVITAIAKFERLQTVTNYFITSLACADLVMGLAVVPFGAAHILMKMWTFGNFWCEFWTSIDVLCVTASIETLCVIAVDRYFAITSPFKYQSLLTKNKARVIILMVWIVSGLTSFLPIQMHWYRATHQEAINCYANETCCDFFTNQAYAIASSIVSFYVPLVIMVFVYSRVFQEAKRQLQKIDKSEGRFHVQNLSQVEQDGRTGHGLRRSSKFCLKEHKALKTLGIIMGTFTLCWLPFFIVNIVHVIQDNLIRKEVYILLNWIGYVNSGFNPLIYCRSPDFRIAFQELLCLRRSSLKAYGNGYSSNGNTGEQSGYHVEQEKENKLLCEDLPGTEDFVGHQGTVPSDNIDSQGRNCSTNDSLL
# NPSR antag – blocks cAMP signaling of the human neuropeptide S receptor; Q6W5P4; CHO-NPSR cells, cAMP TR-FRET, antagonist mode; Potency, µM (highest dose often 38.3 µM), without a hit: top-dose activity change, negative = inhibition, hits mostly inhibitors; hit rate 1% among 220,000; AID 1461; also: nearly all actives have a fitted effect of over 50% in size
# * = called active by the depositor; u = inconclusive; x = no result given; [ ] = another dose, or the depositor's remark. Calls follow the shape of the dose curve; as a rule, active = well fitted curve in the direction sought with a large enough effect; inconclusive = small, poorly fitted or top-dose-only effect, or another doubt; inactive = no such curve, though single readings can be large; an effect the other way counts as inactive or inconclusive. Unless noted, % is scaled to controls: 0 for no effect and ±100 for the full control effect; potency is read from the fitted curve at half-maximal effect.
SMILES,RORgamma inh,Gal4-VP16 FLuc,B2AR arrestin,NPSR antag
NC(=S)N/N=C/c1ncc(C(F)(F)F)cc1Cl,0.63µM*,0.5µM*,u,u
COCCn1c(=O)c(-c2ccc(F)cc2)nc2cncnc21,2%,-11%,x,x
CCn1c(CSCc2ccc(C)cc2)n[nH]c1=S,5.6µM*,3.5µM*,1%,x
CNc1nc2ccccc2n1/N=C/c1cccc(OC)c1OC,13µM*,-22%,0%,-7%[46.1 µM]
FC(F)Oc1ccc(-c2csc(NNC3=NCCCCC3)n2)cc1,u,4%,0%,-37%
Cc1ccc(-n2ncc3c(NNC(=O)Cc4ccccc4)ncnc32)cc1,13µM*,u,-1%,12%
CCn1cc(/C=N\NC(=O)C2(C)CC2(Cl)Cl)c(C)n1 (centres undefined),-16%,-5%,-3%,13%
Cc1cc(=O)cc(C)n1-c1ccccc1N,-11%,-2%,-1%,x
CC(C)c1ccc(-c2nnn(CCC(=O)O)n2)cc1,0.4µM*,u,0%,0%[46.1 µM]
COc1cccc(Nc2ncc3nc(-c4cc(F)cc(F)c4)c(=O)n(C4CC4)c3n2)c1,0%,-10%,x,x
FC(F)(F)c1ccccc1-c1nc(NCc2cccnc2)c2ccccc2n1,-29%,-5%,x,x
C=CCSC(=C(C#N)C#N)c1cc2c([nH]1)CCCC2,u,u,0%,13µM*
O=Nc1ccc2oc(=O)ccc2c1,x,x,x,-11%[46.1 µM]
NCCCCCCCCCCNS(=O)(=O)c1cccc2c(Cl)cccc12,u,32µM*,x,x
S=C(NCCc1ccccn1)Nc1cccc(Cl)c1,5µM*,7.9µM*,-1%,-5%
CCN(CC)S(=O)(=O)c1ccc(Cl)c(NC(=O)CSc2nnc(-c3cccs3)o2)c1,3%,-5%,0%,-2%
CCOC(=O)C1CCN(C(=O)CSc2nccc(C)n2)CC1,-1%,0%,0%,12%
COc1ccc(-c2coc3ccc(OC4OC(COC(C)=O)C(OC(C)=O)C(OC(C)=O)C4OC(C)=O)cc3c2=O)cc1 (centres undefined),21%,-10%,x,x
COc1cccc(CN(C)Cc2nc3cc(C(F)(F)F)ccc3c(=O)[nH]2)c1,2µM*,-19%,0%,1%
CC[n+]1c(C=C2C=C(C)OC(C)=C2)sc2ccccc21,u,10µM*,-1%,-40%
COc1ccc(S(=O)(=O)N2CCC(C(=O)N[C@H](C(=O)NC3CCCC3)C(C)C)CC2)cc1,4%,-5%,0%,x
CC1CCN(S(=O)(=O)c2ccc3c(c2)C(=NO)c2cc(S(=O)(=O)N4CCC(C)CC4)ccc2-3)CC1,1.8µM*,0.79µM*,-1%,0.5µM*
Cc1cc(Sc2nnc(N)s2)c2ccccc2n1,7.9µM*,11µM*,-1%,u
O=C(OCc1ccc(F)cc1)c1ccc2c(c1)-c1ccccc1C2=O,10%,-1%,0%,-20%[46.1 µM]
CCCc1nc2ccccc2c(=O)n1/N=C/c1c(C)[nH]n(-c2ccc(C)cc2)c1=O,13µM*,u,0%,-10%[46.1 µM]
SMILES,RORgamma inh,Gal4-VP16 FLuc,B2AR arrestin,NPSR antag
NC(=S)N/N=C/c1ccc2cccc(OCc3ccccc3)c2n1,7.1µM*,u,-1%,x
CCS(=O)(=O)N1Cc2ccccc2CC1C(=O)Nc1nc2c(C)cccc2s1 (centres undefined),3.5µM*,5.6µM*,-1%,-2%
C=CCOc1c(Br)cc(CNn2c(C)n[nH]c2=S)cc1OC,u,u,0%,x
Cc1ccc(O)c(NC(=O)CSc2ccc(Cl)cc2)c1,-12%,-7%,0%,-15%
Cc1ccccc1NC(=O)C(=O)NC(C)CCc1ccccc1 (centres undefined),-29%,-12%,0%,-4%
O=C(NC(Nc1nc2ccc([N+](=O)[O-])cc2s1)(C(F)(F)F)C(F)(F)F)c1ccccc1Cl,6.3µM*,0.89µM*,0%,7.9µM*
CCCCNC(=O)Nc1nnc(-c2ccc(OCC)cc2)o1,7.1µM*,5.6µM*,0%,-11%[46.1 µM]
CCOC(=O)N/N=C/c1c(F)cccc1F,1%,14%,0%,6%
COc1ccc(NC(=O)c2ccc(-c3ccc(-c4noc(C)n4)cc3C)cc2)cc1OCCN(C)C,14µM*,u,x,x
CCCCC(=O)NC1(C(F)(F)F)NC(=O)N(Cc2ccccc2)C1=O (centres undefined),22%,-7%,0%,-4%
CC(=O)OCC1=C[C@H]2[C@@H]3C(C)(C)[C@]3(OC(C)=O)C[C@@H](C)[C@]2(O)[C@@H]2C=C(C)C(=O)[C@@]2(O)C1,13%,-3%,x,x
COc1cc(/C=C2/C(=N)N3C=CSC3=NC2=O)ccc1OCCCOc1cc(C)ccc1C,10µM*,11µM*,-1%,-15%[46.1 µM]
Cc1ccsc1-c1n[nH]c(=S)n1CC(C)C,2.8µM*,6.3µM*,-1%,-1%
Cc1cc(C)c2[nH]c(O)c(N=NC(=S)NCC3CCCO3)c2c1 (centres undefined),5µM*,7.1µM*,0%,-8%
COc1cccc(C(=O)OCC(=O)NC(C)CCc2ccccc2)c1O (centres undefined),8%,2%,0%,x
CCCCn1cnc2cc(C)c(C)cc21,4µM*,u,-1%,-5%
COc1ccc(C(=O)CC(=O)c2ccccc2O)cc1OC,7.1µM*,6%[10 µM],-1%,-5%
C[C@H](N)C(=O)N[C@@H](Cc1ccc(F)cc1)C(=O)N[C@@H](CCCN=C(N)N)C(=O)N[C@@H](CC1CCCCC1)C(=O)N[C@@H](CCCCN=C(N)N)C(=O)N[C@@H](Cc1ccc(O)cc1)C(N)=O,15%,1%,x,x
O=C(N/N=C/c1cccc2ccccc12)c1cc2ccccc2o1,x,x,0%,x
CCN(CC)C(=S)Sc1c(-c2ccccc2)c2cc(Cl)ccc2[nH]c1=O,8.9µM*,7.9µM*,0%,-35%[46.1 µM]
CCc1nnc(NC(=O)c2ccc(S(=O)(=O)N(CC)CC)cc2)s1,-39%,u,0%,3%[46.1 µM]
CC(=O)NC(=S)Nc1ccccc1F,u,u,0%,7%
Cc1ccc(C(=O)Nc2nccs2)cc1,u,-8%,0%,-1%
C=C(C)Cn1c(=S)[nH]c2ccccc2c1=O,4µM*,11µM*,x,-25%[46.1 µM]
CCOC(=O)/C=C(\C)Sc1cc(O)c2ccccc2c1O,11µM*,u,0%,u
COc1ccc(Cc2nnc(N/N=C/c3ccc(Br)cc3)[nH]c2=O)cc1OC,13%,-8%,0%,0%
CSc1nc2ccc3nc(NC(=O)c4cccs4)sc3c2s1,6.3µM*,-4%,0%,-13%[46.1 µM]
CSc1ccccc1NC(=S)N/N=C/c1cccn1Cc1cccc(C)c1,0.89µM*,5µM*,0%,-29%
O=C(CSc1nnc(-c2n[nH]c3ccccc23)n1-c1ccccc1)Nc1cccc(Cl)c1,2%,-17%,-1%,-36%
CCOc1ccc(NC(=S)NC(=O)/C=C/c2ccc(C)cc2)c([N+](=O)[O-])c1,37%,-17%,1%,u

# High-throughput results: PubChem, National Center for Advancing Translational Sciences (NCATS)
